This is an account of results in PubChem BioAssay (NCI).

Each structure is given as a SMILES string. This is part of a sample that, as a whole, favours compounds with a hit. Of some 83,000 tested, about 20% had one in any assay.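 96-well plates, one dose, 48 hours. Percent growth reported; active if below 10.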 Unmarked numbers belong to inactive results. Active and inactive are the calls of the source.

What all share (assay): NCI-60 one-dose screen, 48 h (100 = growth as untreated, 0 = no growth, -100 = all killed)
One test relates to SK-MEL-2 melanoma. As to conditions: 10 µM unless noted.
The test system of the next test is EKVX NSCLC. As to conditions: 10 µM unless noted.
For a further test, the system named is SN12C renal. As to conditions: 10 µM unless noted.
The test system of a further test is UO-31 renal. Conditions: 10 µM unless noted.
For the next test, the system named is TK-10 renal. As to conditions: 10 µM unless noted.
Another test has as its system ACHN renal. Conditions: 10 µM unless noted.
The subject of a further test is CAKI-1 renal. As to conditions: 10 µM.
A further test has as its system A498 renal. As to conditions: 10 µM unless noted.
The next test deals with CCRF-CEM leukemia. As to conditions: 10 µM unless noted.
A further test deals with MOLT-4 leukemia. As to conditions: 10 µM unless noted.
In another test the test system is SR leukemia. As to conditions: 10 µM unless noted.
The next test deals with OVCAR-8 ovarian. As to conditions: 10 µM unless noted.
The next test has as its system OVCAR-5 ovarian. Conditions: 10 µM unless noted.
Another test relates to OVCAR-4 ovarian. Conditions: 10 µM unless noted.
Another test has as its system SK-OV-3 ovarian. Conditions: 10 µM unless noted.
In the next test the test system is IGROV1 ovarian. As to conditions: 10 µM unless noted.
A further test concerns OVCAR-3 ovarian. As to conditions: 10 µM unless noted.
The test system of the next test is NCI/ADR-RES ovarian. As to conditions: 10 µM unless noted.
A further test relates to HS 578T breast. Conditions: 10 µM unless noted.
Another test has as its system RPMI-8226 leukemia. Conditions: 10 µM unless noted.

Consider `COCCC[C@H]1O[C@@](O)([C@H](C)[C@@H]2CC(OC)C(O)/C=C(C)/C=C(C)/C=C(\C)C(OC3O[C@@H](C)[C@H](O)C(O)[C@@H]3O)C(C)/C=C(C)/C=C(OC)/C=C(\C)C(=O)O2)C(OC)C(O)[C@]1(C)O[C@H]1C[C@@H](O)[C@H](O[C@H]2C[C@](C)(O)[C@H](O)C(C)O2)C(C)O1` (some centres not stated), for which the growth in the test with SK-MEL-2 melanoma is 50.6%; with EKVX NSCLC, 21.6%; with SN12C renal it was 68.3%; in the test on UO-31 renal, 25.7%; with TK-10 renal it was 49.9%; with ACHN renal it was 67.7%. For the same compound, the growth in the test on CAKI-1 renal was 73.8%; in the test with A498 renal, 56%; with CCRF-CEM leukemia, 53.9%; in the test on MOLT-4 leukemia it was 47.8%; in the test with SR leukemia, 113%; in the test with OVCAR-8 ovarian, 41.9%. Further, the growth is 78.9% in the test on OVCAR-5 ovarian; 19.7% in the test with OVCAR-4 ovarian; 61% with SK-OV-3 ovarian; 88.1% with IGROV1 ovarian; 74.9% with OVCAR-3 ovarian; 67.3% in the test with NCI/ADR-RES ovarian.
As to `COc1ccc(-c2nc(SCCC(C)C)nc(N/N=C\c3ccc(O)cc3)c2C#N)cc1`, the growth in the test with SK-MEL-2 melanoma was 104%; in the test on EKVX NSCLC, 93.1%; in the test with SN12C renal it was 67.6%; with UO-31 renal, 76.8%; in the test on TK-10 renal, 157%; in the test on ACHN renal, 60.9%. Further, the growth was 78% in the test on CAKI-1 renal; 92.5% in the test on A498 renal; 54.7% in the test with CCRF-CEM leukemia; 64.5% in the test with MOLT-4 leukemia; 25.5% with SR leukemia; 47.6% in the test with OVCAR-8 ovarian. In addition, the growth was 101% with OVCAR-5 ovarian; 74.9% with OVCAR-4 ovarian; 109% in the test on SK-OV-3 ovarian; 68.5% with IGROV1 ovarian; 67% in the test on HS 578T breast; 55.1% with NCI/ADR-RES ovarian.
As for `Cc1ccc(C2CC(c3ccc(Nc4nc(NCCO)nc(Nc5ccc(Cl)cc5)n4)cc3)=Nc3c(N)nc(N)nc3N2)cc1` (configuration not stated), the growth in the test on SK-MEL-2 melanoma was 99%; with EKVX NSCLC it was 33.1%; in the test with SN12C renal, -65.8% (active); in the test on UO-31 renal, -91.6% (active); in the test with TK-10 renal it was -84.5% (active); in the test with ACHN renal, -36.6% (active). Also, the growth with CAKI-1 renal was -9.94% (active); in the test on A498 renal it was 77.9%; in the test with CCRF-CEM leukemia, -23.2% (active); in the test with MOLT-4 leukemia, -29.3% (active); with RPMI-8226 leukemia it was -55.4% (active); in the test on OVCAR-8 ovarian it was -81% (active). For the same compound, the growth in the test on OVCAR-5 ovarian is -63.3% (active); in the test with OVCAR-4 ovarian, -54.4% (active); in the test on SK-OV-3 ovarian it was 114%; in the test on IGROV1 ovarian it was -63.3% (active); in the test on HS 578T breast, 11.9%; with NCI/ADR-RES ovarian it was -39.8% (active).
As to `COC(=O)c1c(C(=O)OC)c2n(CC(=O)Nc3cccc4cccnc34)c3ccccc3n2c1C(=O)c1ccc(C)cc1`, the growth was 102% in the test with SK-MEL-2 melanoma; 97.4% with EKVX NSCLC; 92.5% in the test with SN12C renal; 75.7% in the test on UO-31 renal; 108% in the test with TK-10 renal; 97.6% with ACHN renal. In addition, the growth in the test with CAKI-1 renal was 104%; in the test on A498 renal, 105%; with CCRF-CEM leukemia, 95.4%; in the test with MOLT-4 leukemia it was 93.3%; with SR leukemia, 122%; in the test with OVCAR-8 ovarian, 92.4%. The growth was 102% in the test on OVCAR-5 ovarian; 99.8% with OVCAR-4 ovarian; 119% in the test with SK-OV-3 ovarian; 97.6% with IGROV1 ovarian; 114% in the test on OVCAR-3 ovarian; 111% in the test with HS 578T breast. In the test with NCI/ADR-RES ovarian, the growth is 96%.
In the case of `CCCCSc1nnc(-c2ccc(-c3ccc(Cl)cc3)nc2C)o1`, the growth in the test with SK-MEL-2 melanoma was 106%; with EKVX NSCLC, 95.4%; with SN12C renal, 98.2%; with UO-31 renal, 93.4%; in the test with TK-10 renal, 109%; in the test on ACHN renal, 104%. The growth in the test on CAKI-1 renal was 95.4%; with A498 renal, 71%; in the test with CCRF-CEM leukemia it was 99.7%; with MOLT-4 leukemia, 96.3%; in the test on SR leukemia it was 95.5%; with OVCAR-8 ovarian, 109%. For the same compound, the growth with OVCAR-5 ovarian is 101%; with OVCAR-4 ovarian, 102%; in the test with SK-OV-3 ovarian, 111%; in the test on IGROV1 ovarian, 99.1%; in the test on HS 578T breast, 105%; with NCI/ADR-RES ovarian, 99.8%.
On to `COc1ccc(-c2cc(-c3cccc4ccccc34)n3c(n2)nc2ccccc23)cc1`, for which the growth in the test with SK-MEL-2 melanoma is 79.1%; in the test with EKVX NSCLC it was 74.9%; in the test on SN12C renal it was 36.9%; in the test with UO-31 renal it was 29%; in the test on TK-10 renal, 43%; with ACHN renal it was 19.7%. The growth in the test with CAKI-1 renal is 21%; with A498 renal it was 41.5%; with CCRF-CEM leukemia, 9.05% (active); with MOLT-4 leukemia, 2.23% (active); in the test with RPMI-8226 leukemia, 32.7%; with OVCAR-8 ovarian, 42.1%. Also, the growth in the test with OVCAR-5 ovarian was 81.1%; in the test on OVCAR-4 ovarian it was 64.8%; in the test with SK-OV-3 ovarian, 58.4%; with IGROV1 ovarian, 48.7%; in the test on HS 578T breast, 55%; in the test with NCI/ADR-RES ovarian, 54.2%.
`CC1COc2c(N3CCN(C)CC3)c(F)cc3c(=O)c(C(=O)N/N=C/c4cc[nH]c4)cn1c23` (configuration not stated): the growth was 83.5% in the test on SK-MEL-2 melanoma; 33.3% in the test with EKVX NSCLC; 49.3% in the test on SN12C renal; 54% in the test on UO-31 renal; 87.8% with TK-10 renal; 43.8% in the test with ACHN renal. In addition, the growth with CAKI-1 renal is 47.6%; with A498 renal, 40.6%; in the test on CCRF-CEM leukemia, -35.9% (active); with MOLT-4 leukemia it was 9.4% (active); in the test with RPMI-8226 leukemia it was 45.3%; with OVCAR-8 ovarian it was 19.4%. Also, the growth in the test with OVCAR-5 ovarian was 77.8%; with OVCAR-4 ovarian, 44.6%; with SK-OV-3 ovarian, 61.6%; in the test on IGROV1 ovarian, 26.6%; in the test on HS 578T breast, 67.5%; in the test with NCI/ADR-RES ovarian, 94.2%.
